In PubChem BioAssay:
Active and inactive are the calls of the source. Unless noted, no rule for the calls is given here.

Tests used:
[1] = anti-His antibody binders, primary screen, artefact control for SMM control protein annotation, biochemical, small-molecule microarray, 635 nm fluorescence (AID 1128); details: anti-His Alexa647 antibody binding, higher = more signal;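 also: score merges feature fluorescence with signal-to-noise for each printed compound spot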
[2] = system: Human papillomavirus type 1a E7 protein (residues 1-88); test: HPV1a E7 small-molecule binders, primary screen, biochemical, small-molecule microarray, residues 1-88, 635 nm (AID 1129); details: small-molecule microarray binding, fluorescence 635 nm; higher = more signal
[3] = target: Focal adhesion kinase 1 (Homo sapiens) (UniProt Q05397); test: small-molecule microarray binders of FAK, primary screen, biochemical, 635/667 nm fluorescence, BSA, DTT (AID 1130); details: PTK2 binding, 635 nm fluorescence, higher = more signal;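 also: composite of spot emission at 667 nm and signal to noise over triplicate slides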
Sequence of Focal adhesion kinase 1 (Homo sapiens) (Q05397 whole entry, looked up): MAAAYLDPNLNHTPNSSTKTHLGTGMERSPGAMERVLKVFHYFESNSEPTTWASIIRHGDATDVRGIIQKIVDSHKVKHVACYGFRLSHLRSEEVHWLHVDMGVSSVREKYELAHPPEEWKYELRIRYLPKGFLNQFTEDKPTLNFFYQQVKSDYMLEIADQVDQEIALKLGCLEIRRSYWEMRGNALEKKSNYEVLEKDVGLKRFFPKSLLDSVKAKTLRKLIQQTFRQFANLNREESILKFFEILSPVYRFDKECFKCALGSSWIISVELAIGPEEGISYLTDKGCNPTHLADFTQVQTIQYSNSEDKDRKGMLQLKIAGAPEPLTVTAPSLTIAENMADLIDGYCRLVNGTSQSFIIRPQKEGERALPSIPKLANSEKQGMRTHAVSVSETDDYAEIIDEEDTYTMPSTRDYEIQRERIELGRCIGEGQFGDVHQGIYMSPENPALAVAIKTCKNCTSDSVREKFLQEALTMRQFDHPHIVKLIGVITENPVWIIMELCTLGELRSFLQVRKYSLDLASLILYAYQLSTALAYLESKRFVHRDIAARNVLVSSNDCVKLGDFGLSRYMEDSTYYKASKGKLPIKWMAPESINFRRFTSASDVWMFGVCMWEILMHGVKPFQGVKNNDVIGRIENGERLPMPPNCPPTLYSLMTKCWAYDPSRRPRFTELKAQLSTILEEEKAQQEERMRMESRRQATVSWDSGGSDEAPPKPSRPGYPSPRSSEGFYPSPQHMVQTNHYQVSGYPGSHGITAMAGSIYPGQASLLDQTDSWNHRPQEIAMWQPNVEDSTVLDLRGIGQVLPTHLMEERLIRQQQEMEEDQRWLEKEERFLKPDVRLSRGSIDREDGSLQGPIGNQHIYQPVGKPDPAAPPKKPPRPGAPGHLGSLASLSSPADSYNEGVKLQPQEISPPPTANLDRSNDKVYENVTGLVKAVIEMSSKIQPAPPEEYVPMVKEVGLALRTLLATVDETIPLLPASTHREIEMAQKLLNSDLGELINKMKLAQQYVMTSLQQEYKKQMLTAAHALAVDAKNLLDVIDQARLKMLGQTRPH

[4] = system: Fibrinogen (Alexa647-labelled); test: fibrinogen binders on compound microarrays, profiling panel, artefact control for SMM control-protein annotation, biochemical, small-molecule microarray, 635/667 nm fluorescence (AID 1131); details: fibrinogen-A647 binding fluorescence, higher = more signal;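 also: z-score merges 667 nm fluorescence with per-spot signal-to-noise over triplicate slides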
[5] = target: Follistatin (Homo sapiens) (UniProt P19883); test: follistatin binders on small-molecule microarrays, primary screen, biochemical, small-molecule microarray, 635/667 nm fluorescence (AID 1132); details: FST binding, 635 nm fluorescence, higher = more signal
Sequence of Follistatin (Homo sapiens) (P19883 whole entry, looked up): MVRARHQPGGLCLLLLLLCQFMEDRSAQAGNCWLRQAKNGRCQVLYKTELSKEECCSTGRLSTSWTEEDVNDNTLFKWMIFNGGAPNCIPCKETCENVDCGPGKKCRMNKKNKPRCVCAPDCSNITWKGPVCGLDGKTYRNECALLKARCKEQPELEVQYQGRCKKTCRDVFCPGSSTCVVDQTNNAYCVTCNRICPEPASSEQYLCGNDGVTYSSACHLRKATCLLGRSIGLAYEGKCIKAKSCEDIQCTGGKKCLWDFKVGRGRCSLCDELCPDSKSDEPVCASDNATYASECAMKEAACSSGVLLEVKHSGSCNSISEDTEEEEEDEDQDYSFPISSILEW

[6] = target: Fibroblast growth factor 2 (Homo sapiens) (UniProt P09038); test: FGF2 binders on small-molecule microarrays, primary screen, biochemical, small-molecule microarray, 635/667 nm fluorescence (AID 1133); details: small-molecule microarray binding, FGF2, fluorescence 635/667; higher = more signal
Sequence of Fibroblast growth factor 2 (Homo sapiens) (P09038 whole entry, looked up): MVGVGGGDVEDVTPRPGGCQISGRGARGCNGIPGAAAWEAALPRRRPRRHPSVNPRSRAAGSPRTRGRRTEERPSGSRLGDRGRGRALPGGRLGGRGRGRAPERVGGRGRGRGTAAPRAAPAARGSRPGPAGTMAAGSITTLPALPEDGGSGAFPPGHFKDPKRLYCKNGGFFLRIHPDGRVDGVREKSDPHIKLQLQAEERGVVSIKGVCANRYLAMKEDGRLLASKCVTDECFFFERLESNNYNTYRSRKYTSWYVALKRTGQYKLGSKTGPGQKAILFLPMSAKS

[7] = mitochondrial membrane potential change in A549 cells, profiling panel, cell-based, JC-1 fluorescence, basal, 24 h, 100 nL (AID 1138); details: higher = more signal;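 also: A549 lung adenocarcinoma cells under basal conditions with no added stimulus; test concentration not given here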
Lefty1 = Lefty1 binders on small-molecule microarrays, primary screen, biochemical, small-molecule microarray, 635/667 nm fluorescence (AID 1139); details: small-molecule microarray binding, fluorescence 635/667; higher = more signal
[8] = system: wheat germ agglutinin (Triticum aestivum), Alexa647-labelled; test: wheat germ agglutinin binders on compound microarrays, profiling panel, artefact control for SMM control-protein annotation, biochemical, small-molecule microarray, 635/667 nm fluorescence (AID 1140); details: WGA-A647 binding, 635 nm fluorescence, higher = more signal;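 also: score merges 667 nm feature emission with signal to noise over triplicate slides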
[9] = target: Luciferin 4-monooxygenase (Photinus pyralis) (UniProt P08659); test: firefly luciferase enzyme inhibitors, primary screen, biochemical, luminescence, purified enzyme, 2006 set (AID 1141); details: SteadyGlo luminescence, 30 min, higher = more signal, called active from +8 up or from −8 down;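 also: cell-free assay with purified firefly luciferase at 100 ng per well in PBS; test concentration not given here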
Sequence of Luciferin 4-monooxygenase (Photinus pyralis) (P08659 whole entry, looked up): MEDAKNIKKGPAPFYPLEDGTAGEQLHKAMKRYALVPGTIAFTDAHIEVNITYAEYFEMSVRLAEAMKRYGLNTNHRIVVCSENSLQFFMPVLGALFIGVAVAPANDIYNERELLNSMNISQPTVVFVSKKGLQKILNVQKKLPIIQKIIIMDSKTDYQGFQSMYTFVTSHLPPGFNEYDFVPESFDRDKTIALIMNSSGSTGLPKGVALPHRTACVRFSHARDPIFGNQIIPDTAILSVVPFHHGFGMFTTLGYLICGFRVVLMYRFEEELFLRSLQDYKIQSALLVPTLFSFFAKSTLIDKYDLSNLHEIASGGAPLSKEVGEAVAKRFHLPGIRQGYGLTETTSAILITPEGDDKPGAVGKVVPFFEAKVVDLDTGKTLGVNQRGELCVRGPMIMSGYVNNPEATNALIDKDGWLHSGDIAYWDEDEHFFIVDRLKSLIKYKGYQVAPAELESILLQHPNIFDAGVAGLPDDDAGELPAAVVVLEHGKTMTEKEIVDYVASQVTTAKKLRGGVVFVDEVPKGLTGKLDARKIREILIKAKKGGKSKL

[10] = system: Wnt5a (protein binding on small-molecule microarray); test: Wnt5a binders on small-molecule microarray, primary screen, biophysical, 635/667 nm fluorescence (AID 1142); details: 635 nm fluorescence, higher = more signal;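 also: fluorescence read at 667 nm with signal to noise per printed feature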
[11] = cell viability in Huh7 cells, primary screen, cytotoxicity control for HCV replication inhibitor project, CellTiter-Glo luminescence, basal, 48 h (AID 1143); details: Huh7 HCV replicon, higher = more signal, called active from +8 up or from −8 down;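 also: Huh7 hepatoma cells carrying a hepatitis C replication reporter with no stimulus; test concentration not given here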
[12] = P. aeruginosa biofilm formation inhibitors, primary screen, PAO1 strain, BacTiter-Glo luminescence, LB-PBS (AID 1144); details: 12 h, higher = more signal
[13] = CREB reporter modulators without forskolin, primary screen, cell-based, PC12, CRE-LacZ reporter, unstimulated (AID 1145); details: no forskolin, luminescence, 4.5 h, higher = more signal, called active from +8 up or from −8 down
[14] = CREB reporter modulators under forskolin, primary screen, cell-based, PC12, CRE-LacZ reporter, forskolin-stimulated (AID 1146); details: luminescence, 4.5 h, higher = more signal, called active from +8 up or from −8 down;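 also: PC12 cells with 6xCRE LacZ reporter stimulated by forskolin 10 µM; beta-galactosidase reporter signal reflecting CREB driven transcription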
[15] = target: Streptavidin (Streptomyces avidinii) (UniProt P22629); test: streptavidin binders on small-molecule microarray, primary screen, artefact control for SMM compound annotation, biophysical, 635/667 nm fluorescence (AID 1147); details: streptavidin binding, higher = more signal;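 also: signal reflects streptavidin binding to arrayed compounds as a control protein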
Sequence of Streptavidin (Streptomyces avidinii) (P22629 whole entry, looked up): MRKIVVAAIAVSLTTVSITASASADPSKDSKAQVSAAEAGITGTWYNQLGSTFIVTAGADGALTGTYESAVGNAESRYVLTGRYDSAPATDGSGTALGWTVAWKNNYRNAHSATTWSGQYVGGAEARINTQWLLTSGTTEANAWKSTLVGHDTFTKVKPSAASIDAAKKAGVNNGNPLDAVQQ

[16] = small-molecule binders of probe aInhba, primary screen, biochemical, small-molecule microarray, 635/667 nm fluorescence (AID 1148); details: higher = more signal;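 also: score merges 667nm spot fluorescence with signal-to-noise for antibody binding to printed compounds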
Torsin-1A (Homo sapiens) [17] = target: Torsin-1A (Homo sapiens) (UniProt O14656); test: torsin A binders from cell lysate, primary screen, small-molecule microarray, wild-type, 635/667 nm (AID 1149); details: COS7 hTOR1A-WT lysate, 635 nm fluorescence, higher = more signal
Sequence of Torsin-1A (Homo sapiens) (O14656 whole entry, looked up): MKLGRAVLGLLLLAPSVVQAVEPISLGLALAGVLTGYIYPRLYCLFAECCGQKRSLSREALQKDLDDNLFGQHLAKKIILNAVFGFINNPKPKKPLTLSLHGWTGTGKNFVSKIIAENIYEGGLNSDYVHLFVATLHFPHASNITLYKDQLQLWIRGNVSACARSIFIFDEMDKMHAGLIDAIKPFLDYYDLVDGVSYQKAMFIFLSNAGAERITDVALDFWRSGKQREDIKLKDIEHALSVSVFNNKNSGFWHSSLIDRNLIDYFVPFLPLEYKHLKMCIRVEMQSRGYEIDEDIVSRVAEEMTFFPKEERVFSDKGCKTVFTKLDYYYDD

Torsin-1A (Homo sapiens) [18] = target: Torsin-1A (Homo sapiens) (UniProt O14656); test: small-molecule binders of mutant TOR1A in lysate, primary screen, cell lysate, small-molecule microarray, COS7 lysate, 635/667 nm fluorescence (AID 1150); details: COS7 hTOR1A mutant lysate, 635 nm fluorescence, higher = more signal;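 also: score pools 667 nm emission and signal to noise measuring lysate protein binding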
[19] = system: Sonic hedgehog protein (Shh); test: small-molecule binders of Shh protein, primary screen, biochemical, small-molecule microarray, 635/667 nm fluorescence (AID 1151); details: small-molecule microarray binding, 635 nm fluorescence; higher = more signal;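 also: Shh protein binding to compounds spotted on small-molecule microarray slides; score combines spot fluorescence intensity with signal-to-noise across triplicate slides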

| Structure (SMILES) | composite z-score [1] | composite z-score [2] | composite z-score [3] | composite z-score [4] | composite z-score [5] | composite z-score [6] | z-score [7] | composite z-score (Lefty1) | composite z-score [8] | z-score [9] | composite z-score [10] | z-score [11] | z-score [12] | z-score [13] | z-score [14] | composite z-score [15] | composite z-score [16] | composite z-score (Torsin-1A (Homo sapiens) [17]) | composite z-score (Torsin-1A (Homo sapiens) [18]) | composite z-score [19] |
| --- | --- | --- | --- | --- | --- | --- | --- | --- | --- | --- | --- | --- | --- | --- | --- | --- | --- | --- | --- | --- |
| CCc1cccc(NC(=O)O[C@H]2[C@H](OC(=O)Nc3ccccc3)[C@H](OC(=O)Nc3ccccc3)[C@@H](OC)O[C@@H]2CO)c1 | 1.14 | 1.26 | 1.53 | 0.571 | 1.16 | 0.216 | -1.55 | 0.0478 | 0.751 | 0.234 (inactive) | 0.428 | -6.02 (inactive) | -0.0223 (inactive) | 1.03 (inactive) | -1.2 (inactive) | 1.03 | 0.212 | -0.417 | 0.778 | 0.0653 |
| CC(C)[C@H]1NC(=O)[C@@]23C(=O)N[C@@H](Cc4ccccc4)C2[C@H](C)[C@@]2(C)O[C@H]2C3/C=C/C/C=C\CNC(=O)[C@H](Cc2ccccc2)NC1=O (stereo not given in full) | 0.591 | 0.973 | 0.117 | 0.982 | 1.31 | 1.42 | -0.182 | 1.57 | 0.489 | -0.894 (inactive) | 0.566 | -2.56 (inactive) | 1.12 (inactive) | 1.57 (inactive) | -0.513 (inactive) | 0.852 | 0.0528 | 1.3 | 0.629 | 1.96 |
| Cc1ccc([C@H]2C(C(=O)O)=C[C@@H](C(C)(C)C)N2S(=O)(=O)c2ccc(C)cc2)cc1 | 1.28 | 1.24 | 0.664 | 0.999 | 0.802 | 0.557 | -0.918 | 0.367 | 1.3 | 1.48 (inactive) | 0.285 | -0.117 (inactive) | 0.62 (inactive) | -0.312 (inactive) | 0.134 (inactive) | 1.54 | 0.271 | 0.0948 | 0.465 | 0.347 |
| COc1ccc(C(O)C2C=CC3C(=O)N(c4ccccc4)C(=O)C3N2Nc2ccc(C(C)C)cc2)c2ccccc12 (stereo not given) | 1.74 | 1.25 | 0.588 | 0.976 | 0.862 | -0.25 | 0.543 | 0.031 | 0.838 | -1.65 (inactive) | 0.295 | 0.0927 (inactive) | -1.88 (inactive) | 0.632 (inactive) | -0.557 (inactive) | 1.92 | 0.216 | 0.724 | 1.01 | -0.328 |
| COC(=O)C(CC#Cc1ccc2c(c1)[C@]1(C(=O)N2)[C@H](c2ccc(O)cc2)N2[C@H](c3ccccc3)[C@H](c3ccccc3)OC(=O)[C@H]2[C@@H]1C(=O)N1CCCCCCC1)C(=O)OC | 0.792 | 1.23 | 1.47 | 0.945 | 1.43 | 1.4 | 1.21 | 0.966 | 1.35 | -1.99 (inactive) | 0.851 | -3.72 (inactive) | -1.77 (inactive) | -0.0515 (inactive) | -0.507 (inactive) | 1.26 | 1.36 | 0.78 | 0.592 | 0.777 |
